Measurements as given in the supplement of paper PMC3334620.
Over roughly 33,000 sequences, “E-score (-0.5 to 0.5)” has its median near -0.015; the highest 2% begin near 0.3. This is one part of a sample in which the highest values are shown more often than they occur.

What follows are sequences tested against T1, Abf1 (UniProt P14164) (assay: PBM E-score (8-mer binding enrichment) (E-score (-0.5 to 0.5)); higher = stronger / more preferred TF binding). Conditions: protein concentration: 200 nM; construct: GST-full length.
T1 sequence: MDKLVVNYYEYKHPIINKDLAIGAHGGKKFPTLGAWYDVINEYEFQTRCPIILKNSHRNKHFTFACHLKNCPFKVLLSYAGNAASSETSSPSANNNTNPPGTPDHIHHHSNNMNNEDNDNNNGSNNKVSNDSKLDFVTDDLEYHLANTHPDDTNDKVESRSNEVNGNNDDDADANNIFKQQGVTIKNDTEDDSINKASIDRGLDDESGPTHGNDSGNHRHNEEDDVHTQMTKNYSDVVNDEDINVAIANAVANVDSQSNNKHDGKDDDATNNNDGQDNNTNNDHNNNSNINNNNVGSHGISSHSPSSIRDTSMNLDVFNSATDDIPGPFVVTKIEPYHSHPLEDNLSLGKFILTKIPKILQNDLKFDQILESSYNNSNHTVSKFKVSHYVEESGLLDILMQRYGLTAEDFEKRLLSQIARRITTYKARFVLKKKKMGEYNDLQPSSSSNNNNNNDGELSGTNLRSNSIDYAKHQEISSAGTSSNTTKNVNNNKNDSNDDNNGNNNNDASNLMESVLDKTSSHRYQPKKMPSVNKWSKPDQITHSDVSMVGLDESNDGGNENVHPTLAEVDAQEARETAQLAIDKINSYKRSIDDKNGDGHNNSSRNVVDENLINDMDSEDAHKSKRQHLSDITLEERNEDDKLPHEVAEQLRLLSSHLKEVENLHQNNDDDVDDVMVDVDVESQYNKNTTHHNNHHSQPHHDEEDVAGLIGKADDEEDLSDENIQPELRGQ
Method: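 Universal 'all 10-mer' protein binding microarrays (Agilent AMADID 015681) probed with GST-tagged S. cerevisiae TFs (full-length or DBD) made by in vitro transcription/translation (PURExpress), about 100-200 nM. Bound TF was detected with fluorescent anti-GST. Each ungapped 8-mer (which stands for itself and its reverse complement) is scored by the PBM enrichment score (E-score), a modified Wilcoxon-Mann-Whitney statistic from -0.5 to +0.5, computed with the Universal PBM Analysis Suite. Scale: above 0.35 generally sequence-specific binding.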

Row | Sequence | PBM E-score
1 | ACGACTCG | 0.144
2 | ATGCACGG | 0.258
3 | GGTTATCA | 0.272
4 | GAGATGAC | 0.141
5 | AAGCCACG | 0.124
6 | GGGCTACC | -0.186
7 | TCATATCA | 0.315
8 | GTTGATGA | 0.283
9 | CTTTTAGA | -0.028
10 | CGATAAAA | 0.285
11 | GCCTCCAA | -0.121
12 | CATCGTCA | 0.297
13 | ACGCGGAT | -0.024
14 | AATAGTGG | 0.0153
15 | GTTACGAA | 0.208
16 | CAGTCCAA | -0.177
17 | CGGCCTAA | -0.0583
18 | ATACGGCG | 0.384
19 | GAAACTTC | 0.0521
20 | ACGAACGA | 0.314
21 | GGTGACAA | 0.423
22 | ATCATACA | 0.236
23 | AATATCAA | 0.0238

Row | Sequence | PBM E-score
24 | AACGCTGT | 0.00818
25 | ACCACCTA | -0.168
26 | AGGACGAC | 0.12
27 | GAGTTGTA | 0.0502
28 | AGGCCGTG | 0.092
29 | ATACACGA | 0.179
30 | AATCGTCT | 0.269
31 | GATGCCAC | 0.049
32 | ACATCACA | 0.183
33 | CTATATAC | 0.364
34 | ACCGTGCA | 0.315
35 | AACGTGAT | 0.327
36 | CACGAAAG | 0.272
37 | ATACGTAA | 0.24
38 | ACAACTCG | 0.0757
39 | CAATATCA | 0.283
40 | ATATAAAG | 0.146
41 | ATCATAAA | 0.303
42 | ACTGGCCG | -0.142
43 | ATCGCCCC | -0.113
44 | ATGATAGG | 0.116
45 | GAACGCGC | 0.0459
46 | CAGCCGTA | 0.192

Row | Sequence | PBM E-score
47 | CGTGACAC | 0.252
48 | ACGTATCT | -0.0664
49 | AGCACCAC | -0.214
50 | CAGCTCCA | -0.238
51 | CTTGATCA | 0.183
52 | TCAGGCGA | 0.0781
53 | CATGATAA | 0.356
54 | GCCGACGA | 0.176
55 | CACGAAAA | 0.31
56 | GGATCACA | 0.00896
57 | AGCTAGGG | -0.309
58 | GGCACGAA | 0.103
59 | ATCGGGTC | -0.0582
60 | CCAAAAGC | -0.0875
61 | ATATACGA | 0.324
62 | AGCGTTTA | -0.153
63 | GAGCCGTA | 0.347
64 | TATTATAA | 0.121
65 | GCACGATA | 0.355
66 | TCGTAGAA | 0.393
67 | CACGATAA | 0.296
68 | TACGCGCA | 0.0188
69 | ATACGGGG | 0.172

Row | Sequence | PBM E-score
70 | CACGAGTC | 0.0257
71 | GCTATCCA | 0.00713
72 | ATTGTCAG | 0.141
73 | GGACGTGA | 0.0158
74 | ACGTGACA | 0.355
75 | GCGTCGCA | -0.0267
76 | GAAATTCA | 0.0636
77 | GGTGATAA | 0.404
78 | ATGACACC | 0.187
79 | CTATCACA | 0.199
80 | ACGATGCG | 0.07
81 | ATGACAAA | 0.338
82 | CCGCCGTA | 0.0615
83 | ATGTCACG | 0.437
84 | CCGATATC | 0.21
85 | CGGTCAAC | 0.0203
86 | CCACTCTC | -0.22
87 | GGTCCTGA | -0.0764
88 | GTACATAA | 0.324
89 | CGTCATAC | 0.316
90 | CCGTTTAA | 0.266
91 | CTATCATA | 0.143
92 | TGGGACAA | 0.0227

Row | Sequence | PBM E-score
93 | CGGCCGAG | 0.0212
94 | ACTAGTGC | 0.104
95 | GGACGAAA | 0.0999
96 | CATTACGA | 0.128
97 | GGTAGGAA | -0.0834
98 | GGATATCA | 0.247
99 | ACCACGCT | -0.0224
100 | ACCGCTGA | -0.057
101 | TATACGAA | 0.368
102 | CCTATGCA | 0.018
103 | AATTCTGT | -0.144
104 | TATCACGA | 0.366
105 | ACATACGA | 0.356
106 | ACTCGTAG | 0.16
107 | ACTCCACC | 0.032
108 | CCGTTTGC | -0.0132
109 | CGTCGTGC | 0.315
110 | AGCACGAA | 0.217
111 | ATCATGAA | 0.121
112 | AGGGGACA | -0.0441
113 | AGATGACT | -0.0855
